# Hits are enriched below; roughly 2.9% of the tested compounds scored in any of these assays.
# PLCg1 inh: inhibitors of human phospholipase C gamma1; purified PLC-gamma1, fluorogenic substrate, fluorescence; actives 0.84% (n = 370,000); AID 720700; inhibition, % at 12.2 µM
# ADAM10 inh: inhibits human ADAM10. recombinant ADAM10, EDANS/DABCYL FRET peptide cleavage, 3 h. inhibition, % at 7 µM. actives 0.62% (n = 370,000). AID 720582;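 active means inhibition above a per-campaign cutoff equal to the mean of compounds falling between control-based bounds plus 3 SD, cut at about 20% in these data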;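 further: 0% = DMSO wells while the 100% control is not disclosed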
# ADAM17 inh: ADAM17 inhibition, QFRET primary screen | AID 720648 | actives 0.83% (n = 370,000) | P78536 | inhibition, % at 6.95 µM | recombinant ADAM17, EDANS/DABCYL FRET peptide cleavage;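 active means inhibition above the mean of compounds lying between control limits plus 3 SD, set per campaign, cut at about 8.5% in these data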;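 further: 0% = DMSO-only wells as the low control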
# Target sequence (P78536 215-824 limits assumed): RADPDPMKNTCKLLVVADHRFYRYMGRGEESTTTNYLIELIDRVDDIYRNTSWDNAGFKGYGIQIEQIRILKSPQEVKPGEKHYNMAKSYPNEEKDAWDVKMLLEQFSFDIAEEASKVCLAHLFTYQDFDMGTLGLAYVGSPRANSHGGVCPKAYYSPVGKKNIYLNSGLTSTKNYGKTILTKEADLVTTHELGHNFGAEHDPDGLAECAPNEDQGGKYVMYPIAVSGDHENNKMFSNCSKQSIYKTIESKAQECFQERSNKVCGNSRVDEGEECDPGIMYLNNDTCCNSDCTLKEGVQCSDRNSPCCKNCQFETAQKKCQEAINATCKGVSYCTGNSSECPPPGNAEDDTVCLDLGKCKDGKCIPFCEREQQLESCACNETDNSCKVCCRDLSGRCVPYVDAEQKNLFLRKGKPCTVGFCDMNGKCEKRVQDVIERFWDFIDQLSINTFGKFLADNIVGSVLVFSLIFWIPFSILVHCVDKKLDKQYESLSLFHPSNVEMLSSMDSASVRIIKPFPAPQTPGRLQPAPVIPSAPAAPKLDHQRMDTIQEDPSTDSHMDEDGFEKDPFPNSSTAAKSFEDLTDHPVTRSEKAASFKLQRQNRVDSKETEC
# PLCb3 inh: blocks human PLC-beta3 enzyme activity; actives 0.18% (n = 370,000); Q01970; inhibition, % at 12.2 µM; Purified PLC-beta3, fluorogenic substrate, fluorescence; AID 720704; in the data active means inhibition above about 11%;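 further: 0% = median of compound wells on plate and 100% = full blocker control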
# KLK7 zymogen act: activates the human kallikrein-7 zymogen | actives 0.9% (n = 370,000) | AID 652039 | purified proKLK7, EDANS-DABCYL substrate fluorescence; 100% is mature enzyme control, 0% vehicle | activation, % at 7 µM | P49862;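 active means activation above the mean of all tested compounds plus 3 SD, computed per campaign excluding outliers beyond control limits, cut at about 13% in these data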
# PLCgamma1 ctr: PLC-gamma1 inhibition, counter-screen for PLC-beta3 hits. shares compounds with PLCg1 inh. purified PLC-gamma1, fluorogenic substrate, fluorescence. inhibition, % at 12.3 µM. actives 3.1% (n = 3,300). AID 743258
# PLCbeta3 conf: confirmation of human PLC-beta3 inhibitors; inhibition, % at 12.3 µM; shares compounds with PLCg1 inh; actives 1% (n = 3,300); purified PLC-beta3, fluorogenic substrate fluorescence; in the data active means inhibition above about 11%
# * marks the source's active call; other numbers are inactive results; . = no result given. Unless noted, no stated cut-off is given here; in the data, active means inhibition above about 9.5%; inactive means the rest.
SMILES,PLCg1 inh,ADAM10 inh,ADAM17 inh,PLCb3 inh,KLK7 zymogen act,PLCgamma1 ctr,PLCbeta3 conf
CC(C)c1cc(C(=O)NNC(=S)NCc2ccco2)c(O)c(C(C)C)c1,-71,-3,4,-85,-3,.,.
Cc1cc(C)nc(N2CCC(C(=O)N(C)CCc3ccccc3)CC2)n1,-1,-46,-9,-11,0,.,.
CCCN1CCC(C(=O)NC(c2ccc(Cl)cc2)c2ccsc2)CC1 (stereo not drawn),9.7*,5,5,2,1,-3,2
COC(=O)C1CN(Cc2cn(Cc3ccc(OC)cc3)nn2)CCS(=O)(=O)N1Cc1ccc(C)cc1 (stereo not drawn),0,-4,-3,-2,0,.,.
CCOC(=O)c1cc(-c2ccc(Cl)cc2)nc2c1c(C)nn2CCC#N,-37,-36,-6,-52,-5,.,.
CNC(=S)NNC(=O)c1ccccc1Br,3,1,1,6,0,.,.
COc1ccc(OCC(O)COc2ccc(C(=O)O)cc2)cc1 (stereo not drawn),4,5,-1,6,0,.,.
Cc1cccc(CN2CCSc3sccc3C2=O)c1,13*,5,8,-2,0,-5,-6
CC(C)C(c1nnnn1Cc1ccccc1)N1CCN(Cc2ccco2)CC1 (stereo not drawn),-2,-9,-4,1,0,.,.
CCOC(=O)c1c(NC(=O)C2C3CCC(O3)C2C(=O)O)sc(C)c1-c1ccc(F)cc1 (stereo not drawn),-3,-4,-7,-3,0,.,.
O=c1c2cc(N3CCOCC3)ccc2[nH]c(=S)n1CCc1ccccc1,-177,-26,-14,-286,1,.,.
COc1cc2c(cc1OC)CN(CC(=O)Nc1ccccc1C(=O)NCc1ccccc1)CC2,-13,1,-2,-25,2,.,.
CCCC1CCC2(CCCN2CCOC(=S)Nc2ccccc2)CC1 (stereo not drawn),3,2,-5,-2,.,.,.
CC(C)CCNC(=O)Cn1c(=O)oc2cc(S(=O)(=O)N3CCc4ccccc43)ccc21,4,13,5,12*,0,-4,-1
COc1ccccc1N1C(=O)S/C(=C\c2ccc(C)s2)C1=O,-1,3,0,-2,-1,.,.
NC(=O)c1ccc(F)cc1,-1,-3,-5,1,0,.,.
O=C1NC(c2ccc(-c3ccccc3[N+](=O)[O-])o2)C(C(=O)c2ccccc2)C(O)(C(F)(F)F)N1 (stereo not drawn),-2,2,0,11*,0,-51,-35
O=c1cc(CO)occ1OCc1cccc(F)c1,9,0,0,7,0,.,.
Cn1nc(-c2ccccn2)nc2c(=O)n(C)c(=O)nc1-2,51*,-6,-6,-9,-4,32*,-12
O=C(O)CC1=C(c2ccc(F)cc2)CCC1=O,6,17,5,14*,0,-7,-3
CCCS(=O)(=O)NC(=O)C1(C)CCN(C(=O)C2(c3ccc(Cl)cc3)CCCC2)C1 (stereo not drawn),5,-1,1,2,0,.,.
Nc1nc(Sc2ccc([N+](=O)[O-])cc2[N+](=O)[O-])n[nH]1,9.5*,5,-1,-1,1,4,3
Cc1ccc(/C=N/NC(=O)C[n+]2ccccc2)s1,1,3,1,0,0,.,.
O=C(Nc1ccc2c(c1)OCO2)c1cnn2c1NC(c1ccco1)CC2C(F)(F)F (stereo not drawn),10*,-2,2,4,-1,-4,1
Cc1ccc(NC(=O)CSCc2ccco2)cc1,1,0,-3,-2,-1,.,.
SMILES,PLCg1 inh,ADAM10 inh,ADAM17 inh,PLCb3 inh,KLK7 zymogen act,PLCgamma1 ctr,PLCbeta3 conf
Fc1ccc(-c2cc(-c3nnc4sc(-c5cccs5)nn34)[nH]n2)cc1,-4,-20,-7,-3,-2,.,.
CCOC(=O)C1(Cc2cccc(Cl)c2)CCCN(C(=O)c2ccnn2C)C1 (stereo not drawn),4,5,0,-3,0,.,.
Cc1ccccc1Cn1c(=O)c2c(nc3n2CCN3Cc2ccco2)n(C)c1=O,11*,0,0,7,0,-3,1
C/C=C(\C)CN1CCCC(CO)(Cc2ccccc2)C1 (stereo not drawn),12*,4,2,-5,0,-2,0
Clc1cccc(CN2CCC(Cc3ccccc3)CC2)c1,2,-8,-6,3,0,.,.
NCCCC[C@@H](C(=O)N1CCNCC1)n1cc([C@@H](N)CO)nn1,5,5,-1,12*,0,-7,-4
Cc1ccc(Nc2ncnc(N)n2)cc1C,10*,5,2,6,0,-6,1
Cc1onc(-c2ccccc2Cl)c1C(=O)N1CCOC12CCCCC2,4,5,2,11*,0,1,4
Cc1ccc(C(C(=O)NC2CCCC2)N(C(=O)CNC(=O)c2cccs2)c2cccnc2)o1 (stereo not drawn),-1,-2,-1,0,0,.,.
CC(C)CC(N)c1csc(NC(=O)c2cc(C(C)(C)C)nn2Cc2ccccc2)n1 (stereo not drawn),16*,12,8,5,-1,-3,-1
CC(NC(=O)c1c(Cl)cnn1C)C1CCCO1 (stereo not drawn),2,0,-6,-5,0,.,.
CCc1nc(SCC(=O)NCc2ccc(F)cc2)c2c(=O)n(C)c(=O)n(C)c2n1,46*,-10,-4,3,0,-9,-4
CCc1ccc(OCC(=O)NC(C)(C)C)cc1,10*,-2,1,4,0,-6,0
O=S1(=O)c2c(cccc2N2CCC[C@H]2CO)OCCCN1C1CC1,-1,-9,-7,0,0,.,.
O=C1CSc2ccccc2N1,11*,-9,4,5,0,-1,-1
COc1ccc(CNC(=O)C2CCN(S(=O)(=O)c3cccc4nsnc34)CC2)cc1,11*,8,1,-4,0,-7,-3
O=C(c1ccccc1)N1CCN=C1SCc1ccc([N+](=O)[O-])cc1,9.6*,2,3,-3,0,-3,0
CC(C)(C)NC(=O)CCCCCCCC(=O)NC(C)(C)C,13*,-2,5,11*,-1,-6,-1
CCN1CCN(Cc2c(O)ccc3c2O/C(=C\C=C\c2ccccc2)C3=O)CC1,-358,-55,-17,-491,5,.,.
